Assay outcomes (PubChem BioAssay)
This is a sample that favours compounds with a hit; in the whole collection about 10% have one here.
JMJD2A Tudor: inhibitors of human JMJD2A Tudor domain; AlphaScreen JMJD2A-Tudor / H3K4me3 peptide binding; Potency, µM (highest dose often 114 µM), for inactives: top-dose activity change, negative = inhibition, usual class: inhibitors; AID 504339; O75164; hit rate 4.4% among 390,000; note: % is set by controls: 0 for no effect and ±100 for the full control effect; nearly all actives have a fitted effect of over 50% in size
GLS inh: blocks human kidney-isoform glutaminase activity; Potency, µM (doses to about 45.5 µM), for the others: at the top dose activity change, negative = inhibition, hits mostly inhibitors; hit rate 0.21% among 410,000; AID 624170; GLS enzymatic activity, qHTS titration; O94925; note: % is set by controls: 0 for no effect and ±100 for the full control effect
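hKGA; 45 mM KH2PO4 pH 8.2 + 0.02% Tween-20; cpd via pin tool; 1 mM Gln soln; GluOx/HRP/Amplex Red; RT 30 min; fluor. t0 & final.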
HP1b chromo inh: blocks HP1-beta chromodomain binding to methylated histone tails | P83916 | AlphaScreen HP1-beta / biotin-H3K9me3 peptide binding | Potency, µM (series often up to 114 µM), for inactives: top-dose activity change, negative = inhibition, hits mostly inhibitors | hit rate 0.56% among 390,000 | AID 540317; note: nearly all actives have a fitted effect of over 70% in size
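AlphaScreen: HP1-beta (50 nM) preformed 30 min with biotin-H3(1-18)K9me3 peptide (50 nM) in PBS pH 7.4, 0.01% Tween-20. Compound added for 30 min at RT, then streptavidin donor/nickel chelate acceptor beads (10 ug/mL) for 30 min.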
BAZ2B inh: blocks human BAZ2B. Q9UIF8. AlphaScreen BAZ2B-H3K14Ac peptide displacement. Potency, µM (doses to about 114 µM), without a hit: at the highest dose activity change, negative = inhibition, actives largely listed as inhibitors. hit rate 4.4% among 360,000. AID 504333; note: % is set by controls: 0 for no effect and ±100 for the full control effect; nearly all actives have a fitted effect of over 60% in size
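Compounds, titrated to a top concentration of 110 uM, were incubated 30 min at room temperature with preformed BAZ2B/acetyl-K14 H3 peptide complex (50 nM each). Proximity signal was measured by AlphaScreen after 20 min with beads.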
G9a block: blocks human histone lysine methyltransferase G9a; Q96KQ7; G9a H3K9 monomethylation, AlphaScreen, 2 h; Potency, µM (top dose mostly 102 µM), inactives show at the top dose activity, negative = inhibition, hits mostly inhibitors; hit rate 8.8% among 350,000; note: % is set by controls: 0 for no effect and ±100 for the full control effect; nearly all actives have a fitted effect of over 75% in size
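Methyltransferase reactions run at room temperature for 2 h (20 nM enzyme, 500 nM biotin-H3K9 peptide, 20 uM SAM) after a 15 min compound preincubation; product detected by AlphaScreen beads and anti-H3K9me1 antibody.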
* marks the source's active call; other numbers are inactive results; ? = inconclusive; · = not tested or not shown; [ ] = dose if it differs, or a comment. Calls come from the whole dose curve; as a rule, active = well fitted curve in the direction sought with a large enough effect; inconclusive = small, poorly fitted or top-dose-only effect, or another doubt; inactive = no such curve, though single readings can be large; an effect the other way counts as inactive or inconclusive. Potency is the fitted concentration of half-maximal effect.

SMILES	JMJD2A Tudor	GLS inh	HP1b chromo inh	BAZ2B inh	G9a block
COC(=O)c1c(NC(=O)COc2ccc(C)cc2Br)sc2c1CCCC2	-6%	-7%	40%	3%	-32%[59 µM]
CC1CCCN(S(=O)(=O)c2ccc(NC(=O)c3nc(SC(C)C)ncc3Cl)cc2)C1 (stereo not given)	-26%	-1%	6%	?	-37%[59 µM]
COc1ccccc1NC(=O)N1CCN(C)CC1	40µM*	-6%	-29%	50µM*	20µM*
COc1ccc(Cn2c(-c3ccco3)nc3oc4cc(OC)ccc4c(=O)c3c2=O)cc1	-14%	-16%	11%	-33%	50µM*
COC(=O)Cc1c[nH]c2cccc(OCC(O)CN(Cc3ccc([N+](=O)[O-])cc3)C(C)(C)C)c12 (stereo not given)	?	13%	?	71µM*	·
N/C(=N\NC(=O)Nc1ccc(Cl)cc1)c1ccccn1	45µM*	?	-1%	16µM*	-28%
O=C(Nc1ccc(N2CCC(N3CCCCC3)CC2)c(C(=O)O)c1)c1ccccc1	-31%	2%	-8%	?	-11%[59 µM]
COc1ccc(OC)c(S(=O)(=O)Nc2cc3c(cc2N2CCCC2)n(C)c(=O)c(=O)n3C)c1	32µM*	?	7%	50µM*	10µM*
Cc1c(Cl)cccc1-n1ncc(C(=O)N2CCC(C)CC2)c1C1CCN(C(=O)OC(C)(C)C)CC1	-15%	-7%	20%	3%[57.1 µM]	-30%[59 µM]
COc1cccc(NC(=O)CN(C)C(=O)c2cc3c(s2)CCC3)c1	?	-1%	-7%	56µM*	19%[0.501 µM]
COc1cccc(CNC(=O)CSc2nc(=O)[nH]c3c2CCC3)c1	0%	6%	26%	-2%	5%[59 µM]
CC(C)(C)c1ccc(C2Sc3ccccc3NC3=C2C(=O)c2ccccc23)cc1 (stereo not given)	25µM*	-9%	?	8.9µM*	10µM*
COc1cccc(N2CCN(C(=O)c3cnn(-c4ccccc4Cl)c3C3CCN(C(=O)OC(C)(C)C)CC3)CC2)c1	?	1%	25%	-19%[57.1 µM]	?
O=C(NCCCN1CCCCC1)c1ccc2c(c1)NC(=O)c1ccccc1S2	-19%	-7%	21%	-4%[57.1 µM]	50µM*
CCOC(=O)[C@]12CCC=C1N(Cc1ccccc1)C(=O)[C@H](CC(=O)NCc1cccc(C(F)(F)F)c1)C2	·	5%	·	·	·
Cc1cc2c(s1)c1cnn(Cc3cc(F)cc(F)c3)c(=O)c1n2C	-9%	·	·	·	·
CC(C)c1ccc(CNc2cc(N3CCCC3)ccc2[N+](=O)[O-])cc1	?	-18%	-29%	?	?
O=c1c2c3c(sc2n(CCN2CCCC2)c(=O)n1Cc1ccco1)CCCCC3	79µM*	15%	?	-35%	3%
COc1ccc(NC(=O)CSc2nc3c(cc2C#N)CN(C)CC3)cc1	-19%	-3%	-3%	-9%	11µM*
O=C(Nc1nnc(-c2ccco2)s1)C1CCN(S(=O)(=O)c2ccc(Cl)cc2)CC1	-17%	-17%	48%	-36%	-28%
COC(=O)[C@H](CC(C)C)NC(=O)c1cc2c(cn1)[nH]c1ccccc12	?	-15%	?	-24%	7.9µM*
CC1(C)NC(=O)N(CC(=O)N2CCN(S(=O)(=O)c3ccccc3C(F)(F)F)CC2)C1=O	-7%	7%	16%	2%	-6%[12.7 µM]
CC12CCCCC1N(O)C(=O)C(=O)N2O (stereo not given)	79µM*	-9%	4%	?	?
COCCC1CCCCN1C(=O)c1cccc(OC2CCN(S(C)(=O)=O)CC2)c1 (stereo not given)	-9%	7%	7%	-6%	·
COc1cc(C2c3cc4c(cc3CC3COC(=O)N32)OCO4)cc(OC)c1OC (stereo not given)	8%	-2%	41%	·	·
O=C(O)c1ccc2c(c1Nc1ccccc1)C(=O)c1ccccc1C2=O	50µM*	2%	40µM*	?	40µM*
COc1ccccc1C1=NN(C(=O)c2ccccc2)C(c2ccc(Br)cc2)C1 (stereo not given)	-18%	-2%	16%	?	-25%[2.33 µM]
COC(=O)/C(=C\C(=O)c1ccccc1)Nc1ccc(OC)cc1	35µM*	0%	?	40µM*	14µM*
